tim23-1 inh: growth inhibitors of tim23-1 mutant yeast, primary screen, luminescence, uHTS; S. cerevisiae tim23-1 growth, BacTiter-Glo luminescence, 24 h; inhibition, % at 20 µM; actives 1.3% (n = 330,000); AID 463212, 2010;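 active = growth inhibition of the mutant yeast at or above 50%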;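 note: temperature-sensitive mutant grown at 25 °C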
PfHsp90 set2: growth inhibition of PfHsp90-expressing yeast, primary screen, antimalarial PfHsp90 inhibitor project, S. cerevisiae, BacTiter-Glo luminescence, single point, set 2 | BacTiter-Glo ATP, 48 h; yeast lacking PDR1 and PDR3 efflux regulators | inhibition, % at 9.4 µM | actives 0.32% (n = 310,000);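 active = every replicate shows inhibition above about 80%, whatever the replicate mean, limit read from the data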
TIM10 inh: growth inhibitors of isogenic TIM10 control yeast, primary screen, counter-screen for tim10-1 yeast inhibitor project, luminescence, uHTS. inhibition, % at 10 µM. AID 463195, 2010. actives 1.4% (n = 330,000). S. cerevisiae TIM10 strain growth, BacTiter-Glo luminescence, 24 h;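 active = inhibition of 40% or more at the single tested concentration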;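 note: wild-type TIM10 isogenic control strain grown at permissive 25 °C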
tim10-1 inh: growth inhibitors of tim10-1 mutant yeast, primary screen, luminescence, uHTS | actives 2.2% (n = 330,000) | S. cerevisiae tim10-1 ts strain growth, BacTiter-Glo, 24 h | inhibition, % at 20 µM;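 active = inhibition of at least 40%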;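 note: mutant grown at 25 °C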
Mot1-301 SUMO: yeast Mot1-301 growth rescue at high temperature, primary screen, SUMOylation pathway inhibitor project, S. cerevisiae, ATP luminescence, 38.5C. S. cerevisiae Mot1-301 growth rescue; percent above DMSO median, 100 means doubled. growth rescue, % at 18.8 µM. actives 1% (n = 320,000). AID 2716, 2010;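 active = every valid replicate shows activation above 250% relative to neutral control wells; inactive = the rest, any valid replicate at or below 250%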
tim10 confirm: growth inhibitors of wild-type TIM10 yeast, confirmation, counter-screen for tim10-1 synthetic lethality project, single concentration, luminescence, S. cerevisiae | S. cerevisiae tim10 strain growth, BacTiter-Glo luminescence, 24 h | inhibition, % at 10 µM | actives 63% (n = 4,600) | shares compounds with TIM10 inh | AID 463215, 2010;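 active = inhibition of yeast growth at or above a set limit in either of two replicates at 10 µM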; note: this counterscreen used the strain with wild-type TIM10
Numbers stand for hits; - = inactive; . = not tested or not shown. Only some compounds are listed: those with a hit (about 4.4% of all), similar ones and a draw of the others.

SMILES	tim23-1 inh	PfHsp90 set2	TIM10 inh	tim10-1 inh	Mot1-301 SUMO	tim10 confirm
N#CC(C#N)=C1C=CC=CN1/C(=C\c1ccccc1)C(=O)c1cccs1	-	-	42.6	-	-	-
CC(OC(=O)C1=COCCO1)C(=O)NC1(C#N)CCCCC1 (stereo unspecified)	-	.	-	-	-	.
CS(=O)(=O)c1ccc(Cl)c(NC(=O)CN2CCN(S(=O)(=O)/C=C/c3ccccc3)CC2)c1	.	-	.	.	.	.
Cn1ccnc1SCC(=O)Nc1cccc2ccccc12	-	.	-	-	-	.
CC(=O)Nc1ccc(S(=O)(=O)N2C(=O)c3cccc4cccc2c34)cc1	-	.	-	-	-	.
CCC(=O)NC1=C(C#N)C2(CCCC2)Cc2ccccc21	-	-	-	-	-	.
N#C/C(=C\c1ccc(C(=O)O)cc1)c1ccccn1	-	-	-	-	-	.
O=C(Nc1ccc2nc(-c3ccccc3)[nH]c2c1)c1ccco1	-	.	49.6	-	-	-
Cc1ccc2c(c1)c1nc3ccccc3nc1n2CCN1CCOCC1	-	-	48.1	-	-	-
O=S(=O)(c1ccccc1)N1CCN(C/C=C/c2ccccc2)CC1	-	-	-	-	-	.
N=c1sccn1CC(=O)Nc1ccc(S(N)(=O)=O)cc1	-	-	-	-	-	.
Cn1c(/C=C/c2ccccc2)nc2ccccc21	-	-	55	-	-	48
Cc1ccc(S(=O)(=O)N2CCN(C(=O)CSc3ccccn3)CC2)c(C)c1	-	-	-	-	-	.
C[n+]1c2n(c3ccccc31)N=C(c1ccc(Cl)cc1)CS2	-	-	41.1	-	-	44.2
Cc1ccccc1-c1cn(-c2ccccc2)c(=S)[nH]1	-	-	40.6	-	-	50.5
CCOc1ccc(N/C(SCc2cccc([N+](=O)[O-])c2)=C(/C#N)C(N)=O)cc1	-	-	45.7	-	-	41.5
CCCOc1ccc(C2=NNC(c3cccs3)=Nc3ccc(OC)cc32)cc1	-	-	51.5	-	-	38.8
Brc1ccc(-c2ccc(CNCc3ccccn3)o2)cc1	-	-	69.1	-	-	-
Cc1cc(Nc2cccc(Cl)c2)nc(-c2ccccc2O)n1	-	-	42	-	-	41
CCOc1ccc(/C=C/c2c([N+](=O)[O-])c(=O)n(C)c(=O)n2C)cc1	-	-	-	-	-	.
O=C(Nc1nnc(CCc2ccccc2)s1)c1ccco1	-	-	-	-	-	.
O=C(Cn1cc(/C=C\[N+](=O)[O-])c2ccccc21)Nc1ccccc1	-	-	43	-	-	55
c1ccc(-c2csc3nnc(SCc4ccc5c(c4)OCCO5)n23)cc1	-	-	41.0	-	-	29.8
Cc1ccc(S(=O)(=O)N2CCOCC2)cc1NC(=O)COC(=O)CCOc1ccc(C(C)(C)C)cc1	-	-	-	-	-	.
O=C(/C=C/c1ccc2ccccc2n1)c1cc(Br)ccc1O	-	-	52.5	-	-	31.2
SMILES	tim23-1 inh	PfHsp90 set2	TIM10 inh	tim10-1 inh	Mot1-301 SUMO	tim10 confirm
CCOC(=O)C1=CC[C@H]2c3c(c4ccccc4n3C)C[C@H]1N2C	-	-	-	-	-	.
CCCC(=O)Nc1ccccc1Sc1ncnc2scc(-c3ccccc3)c12	-	-	46.6	-	-	50.8
CC(C)N(CCO)Cc1nc(C(c2ccccc2)c2ccccc2)no1	-	-	-	-	-	.
CCOC(=O)CN1C(=O)S/C(=C/c2ccc(N3CCCCC3)o2)C1=O	-	-	-	-	-	.
Cc1cc(C)cc(OCC(=O)Nc2cnn(CCCC(=O)O)c2)c1	-	-	-	-	-	.
Cc1cccnc1NC(=O)c1ccc(NS(=O)(=O)/C=C/c2ccccc2)cc1	-	-	-	-	-	.
Cc1ccc2nc(-c3sc4nc(C)ccc4c3N)[nH]c2c1	-	-	63	-	-	48
COc1ccccc1CNC(=O)CCCn1nc(C)c2c(C)n(-c3ccccc3)nc2c1=O	-	-	-	-	-	.
CCN(CC)c1ccc2cc(/C(N)=N/NC(=O)c3cccs3)c(=O)oc2c1	-	.	47.1	-	-	36.8
CCNC(=O)N(CCOC)CC1CCCN(C2Cc3ccccc3C2)C1 (stereo unspecified)	-	-	51	-	-	-
COc1cccc(C(=O)OCC(=O)Nc2ccc3c(c2)OCCO3)c1	-	.	-	-	-	.
Cn1c(SCC(=O)NC2CCCC2)nnc1C(F)(F)F	-	-	-	-	-	.
COc1ccccc1Cn1c(/C=C/c2ccccc2)nc2ccccc21	-	-	42	-	408	-
CCC1CCCCN1C(=O)CSc1nc(N)cc(N)n1 (stereo unspecified)	-	-	-	-	-	.
CCCn1c(N)c(N(CCOC)C(=O)c2c(CC)noc2C)c(=O)[nH]c1=O	-	.	-	-	.	.
Cc1cc(C(F)F)n2nc(C(=O)Nc3ccccc3F)nc2n1	-	-	64	-	-	-
COCCN(Cc1ccccc1)C(=S)Nc1ccc(Cl)cc1	-	-	41	-	-	40
COc1cccc(NC(=O)Nc2cccn(Cc3ccccc3)c2=O)c1	-	-	43.8	-	-	28.0
O=C(COC(=O)/C=C/c1ccccc1[N+](=O)[O-])NCc1ccco1	-	.	-	-	-	.
Cc1ccc(-n2nnnc2SCC(=O)c2cc(C)n(-c3cc(C)on3)c2C)cc1	-	-	43	-	-	-
CCNc1nc(N)c(C(=O)c2ccc(Cl)s2)s1	-	-	44.3	-	-	41.0
CCn1c(SCC(=O)NC2CCCCC2)nnc1-c1cccs1	-	-	-	-	-	.
CC1(C)C([N+](=O)[O-])C(c2ccc(Cl)cc2)NC(c2ccc(Cl)cc2)C1[N+](=O)[O-] (stereo unspecified)	-	-	42.0	-	-	37.7
Cc1ccc(C(=O)Nc2cccc([N+](=O)[O-])c2)cc1S(=O)(=O)Nc1ccc(NC(=O)c2ccccc2)cc1	-	-	-	-	-	.
O=C(CCNS(=O)(=O)c1ccc2[nH]c(=O)oc2c1)Nc1ccccc1	-	-	-	-	-	.
SMILES	tim23-1 inh	PfHsp90 set2	TIM10 inh	tim10-1 inh	Mot1-301 SUMO	tim10 confirm
COCCNC(=O)C(c1ccc(C)cc1)N(Cc1cccs1)C(=O)CCC(=O)Nc1ccccn1 (stereo unspecified)	-	-	-	-	-	.
Cc1ccc(C)c(Nc2ncccc2C(=O)NCc2cccs2)c1	-	-	44.5	-	.	44.1
CC1(C)CC(=O)C(C2C3=C(CC(C)(C)CC3=O)Oc3ccccc32)C(=O)C1 (stereo unspecified)	-	-	-	-	-	.
COc1ccc(Cl)cc1C(=O)NNC(=O)CNC(=O)c1ccc(C)s1	-	-	-	-	-	.
O=C1[C@H]2C(c3ccccc3)=NN(c3ccccc3)[C@H]2C(=O)N1c1ccccc1	-	-	49.2	-	-	46.4
CN(C)CCCNc1oc(-c2ccccc2Cl)nc1S(=O)(=O)c1ccccc1	-	-	-	-	-	.

Screening data (PubChem)
